Laboratory results: PubChem BioAssay AID504884 (Broad Institute, 2011)
In all, about 360,000 compounds went through this assay and about 230 (0.064%) were called active. The sample holds actives, similar compounds and a random draw of the others, so the mix is not that of the screen. Cut-off read from the data, not from the text of the source: active = activity above about 50% (passing the limit was not always enough); inconclusive = no clear call, values can overlap the other calls.

Each compound was assayed on DNA topoisomerase I (Yersinia pestis CO92) (assay: Yersinia pestis topoisomerase I inhibitors, primary screen, biochemical, cleavage product accumulation, plate reader, single point (AID 504884)). Details: Y. pestis Topo-I cleavage product accumulation, at 10 µM, hits give high values.
For `COc1ccc(N(Cc2cc3ccc(C)cc3[nH]c2=O)S(=O)(=O)c2ccccc2)cc1`, the activity was 29.4% (inactive).
In the case of `CC1CN(/C=C/C(=O)C(F)(F)F)CC(C)O1` (stereo not given), the activity is reported as 5.75% (inactive).
For `CCc1ccccc1NC(=S)Nc1cc(OC)c(NC(=O)C(C)C)cc1OC`, the activity was -1.32% (inactive).
With `CCc1ccc(OCC(O)CN2CCN(CCO)CC2)cc1` (stereo not given) the activity was 5.47% (inactive).
For `O=C(NCC(F)(F)F)Nc1nnc(C(F)(F)F)s1`, the activity was 11.4% (inactive).
With `CCCn1c(SCC(=O)c2ccc3c(c2)OCCO3)nnc1C(C)C` the activity was 9.18% (inactive).
For `O=C(CSc1ncnc2c1oc1ccccc12)NC1CCCC1`, the activity was 2.5% (inactive).
`Nc1nc(SCC(=O)NN(c2ccccc2)c2ccccc2)n[nH]1` was tested, and the activity was -4.71% (inactive).
For `Cc1cc(C)c(C2C3=C(Nc4c2c(C)nn4-c2ccccn2)c2ccccc2C3=O)c(C)c1` (stereo not given), the activity was 0.572% (inactive).
`Cc1c(CCO)c(=O)[nH]n1C(=O)c1c(F)cccc1F` was tested, and the activity was 11.7% (inactive).
In the case of `COCCN(C(=O)CC1CCCCC1)c1c(N)n(CC(C)C)c(=O)[nH]c1=O`, the activity is reported as -3.38% (inactive).
With `CN(C)c1ccc(C(=S)N2CCN(C(=S)Nc3ccc(Cl)cc3)CC2)cc1` the activity was 3.46% (inactive).
In the case of `COc1cccc2c1OCC(C(=O)NCc1ccc(Cl)cc1Cl)=C2`, the activity is reported as 5.83% (inactive).
In the case of `COc1cc(NC(=O)C2=C(C)OCCS2)c(Cl)cc1C(=O)NCCN1CCN(C)CC1`, the activity is reported as -0.826% (inactive).
For `CSc1cccc(NC(=S)N(Cc2ccccc2)Cc2ccccn2)c1`, the activity was 9.55% (inactive).
For `O=C1CC[C@H](O)CCN1[C@H](CSc1ccc(Br)cc1)Cc1ccccc1`, the activity was 10.9% (inactive).
For `Cc1ccc(S(=O)(=O)NCC(=O)NNC(=O)c2ccc(Br)cc2)cc1C`, the activity was 9.73% (inactive).
For `O=[N+]([O-])c1ccc(S(=O)(=O)Nc2cccc(-c3ccc(N4CCCC4)nn3)c2)cc1`, the activity was 21.6% (inactive).
`CCc1ccc(C(=O)OCC(=O)NCC(F)(F)F)cc1` was tested, and the activity was 7.38% (inactive).
In the case of `Cc1cc(C)c(C(N)=O)c(Cl)n1`, the activity is reported as 0.37% (inactive).
With `CC(=O)Oc1ccc(OC(C)=O)c2c1C1C=CC2CC1` the activity was -5.11% (inactive).
For `CC1CC(C)CN(c2ccc(S(=O)(=O)N3CCOCC3)cc2)C1` (stereo not given), the activity was 31.2% (inactive).
For `CCOC(=O)c1[nH]cnc1C(=O)NC1CCCCC1`, the activity was -3.43% (inactive).
`CC(=O)c1cccc(OCC(=O)OCC(=O)Nc2cc(S(=O)(=O)N3CCCCC3)ccc2C)c1` was tested, and the activity was 29.7% (inactive).
`C[C@H](CO)N1C[C@H](C)[C@@H](CN(C)Cc2ccc(-c3ccccc3)cc2)Oc2ccc(NC(=O)Cn3cnnn3)cc2C1=O` was tested, and the activity was 22.5% (inactive).
